These results are taken from PubChem BioAssay (NCI).

SMILES strings stand for the structures. Compounds without any hit were thinned out: in the full panel of roughly 83,000, 20% have a hit.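 The test compound was applied at a single concentration to cells in 96-well plates for 48 hours, and percent growth was recorded.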 Unmarked numbers belong to inactive results. Calls of active or inactive are those of the source. Rule for the calls: active = growth percent below 10; inactive = the rest.

Among the test systems are NCI-H23 lung; NCI-H226 lung; NCI-H322M lung; HOP-62 NSCLC; NCI-H460 lung; HOP-92 NSCLC; NCI-H522 lung; A549/ATCC NSCLC; 786-0 renal; COLO 205 colon; DU-145 prostate; K-562 leukemia; MALME-3M melanoma; MDA-MB-231 breast; RXF 393 renal; SF-268 CNS; SF-295 CNS; SF-539 CNS; UACC-257 melanoma; M14 melanoma.
Holding throughout (test): NCI-60 one-dose screen, 48 h (100 = growth as untreated, 0 = no growth, -100 = all killed)
Holding throughout (conditions): 10 µM unless noted

Take `COc1ccc2cc(/C=C3\N=C(c4cc(OC)c(OC)c(OC)c4)OC3=O)c(OC)nc2c1`: the growth with NCI-H23 lung was 101%; in the assay on NCI-H226 lung, 107%; in the assay on NCI-H322M lung it was 107%; in the assay on HOP-62 NSCLC, 88.9%; in the assay with NCI-H460 lung, 111%; in the assay with HOP-92 NSCLC, 97.7%. Further, the growth with NCI-H522 lung was 82.3%; in the assay on A549/ATCC NSCLC it was 96.7%; in the assay with 786-0 renal it was 100%; with COLO 205 colon, 117%; in the assay on DU-145 prostate, 110%; in the assay on K-562 leukemia it was 90.1%. Further, the growth was 104% in the assay with MALME-3M melanoma; 91.5% in the assay with MDA-MB-231 breast; 119% in the assay on RXF 393 renal; 98.2% with SF-268 CNS; 98.7% with SF-295 CNS; 101% with SF-539 CNS. Moreover, the growth in the assay on UACC-257 melanoma is 95.5%; in the assay on M14 melanoma, 111%.
As for `COC(=O)c1ccc2c(c1)n(Cc1ccc3ccccc3c1)c[n+]2Cc1ccc2ccccc2c1`, the growth with NCI-H23 lung was 34.6%; with NCI-H226 lung, 61.3%; in the assay with NCI-H322M lung it was 57.2%; with HOP-62 NSCLC, 63.8%; in the assay on NCI-H460 lung, 28.6%; with HOP-92 NSCLC it was -10.7% (active). Moreover, the growth was 26.3% in the assay on NCI-H522 lung; 75% in the assay with A549/ATCC NSCLC; 70.3% with 786-0 renal; 3.66% (active) in the assay with COLO 205 colon; 72.5% in the assay with DU-145 prostate; 20.6% in the assay on K-562 leukemia. The growth in the assay on MALME-3M melanoma was -4.4% (active); in the assay with MDA-MB-231 breast, 28.5%; in the assay with RXF 393 renal, 69.3%; with SF-268 CNS it was 40.9%; with SF-295 CNS it was 58.7%; in the assay with SF-539 CNS, 65.7%. For the same compound, the growth in the assay on UACC-257 melanoma was 42%; in the assay on M14 melanoma, 14.1%.
Take `O=C1C(Cl)=C(NCCCN(CCCNC2=C(Cl)C(=O)c3ccccc3C2=O)C2=C(Cl)C(=O)c3ccccc3C2=O)C(=O)c2ccccc21`: the growth with NCI-H23 lung was -13.5% (active); in the assay on NCI-H226 lung, 88.1%; in the assay with NCI-H322M lung it was 61.5%; with HOP-62 NSCLC, 102%; in the assay with NCI-H460 lung, 39.2%; with HOP-92 NSCLC it was 87.9%. Moreover, the growth in the assay with NCI-H522 lung was 73.8%; in the assay on A549/ATCC NSCLC it was 45.6%; in the assay on 786-0 renal it was 90.5%; in the assay with COLO 205 colon, -13.8% (active); with DU-145 prostate, -88% (active); with K-562 leukemia it was 12.2%. Also, the growth with MALME-3M melanoma was -28.4% (active); in the assay on MDA-MB-231 breast, 38.5%; in the assay with RXF 393 renal, 85.3%; with SF-268 CNS, 74.7%; with SF-295 CNS, 91.4%; in the assay with SF-539 CNS, 88.3%. Besides, the values for the growth in the assay on UACC-257 melanoma and with M14 melanoma were 52.6% and 11.7%, respectively.
`CCCS(=O)(=O)Nc1ccc(F)c(C(=O)c2c[nH]c3ncc(-c4ccc(OCCCC5CCCCN5)nc4)cc23)c1F` (stereo not given): the growth in the assay on NCI-H23 lung is 80.7%; in the assay on NCI-H226 lung, 69.9%; in the assay on NCI-H322M lung it was 97.8%; with HOP-62 NSCLC, 65.5%; in the assay with NCI-H460 lung, 79.9%; in the assay on HOP-92 NSCLC it was 4.71% (active). The growth is 59.5% with NCI-H522 lung; 83.5% with A549/ATCC NSCLC; 78.7% in the assay with 786-0 renal; 2.52% (active) in the assay on COLO 205 colon; 87.5% in the assay on DU-145 prostate; 30.1% with K-562 leukemia. In addition, the growth with MALME-3M melanoma is -25.7% (active); with MDA-MB-231 breast, 14.9%; with RXF 393 renal, 63.9%; in the assay with SF-268 CNS, 68.6%; in the assay with SF-295 CNS, 75.7%; in the assay on SF-539 CNS, 28.4%. Also, the growth in the assay with UACC-257 melanoma is -17% (active); with M14 melanoma, -17.2% (active).
In the case of `O=C(Nc1nc2ccc(C(F)(F)F)cc2s1)c1cc(Cl)ccc1O`, the growth was -12% (active) in the assay with NCI-H23 lung; 5.73% (active) in the assay on NCI-H226 lung; 10.6% in the assay on NCI-H322M lung; 4.72% (active) with HOP-62 NSCLC; 4.41% (active) in the assay with NCI-H460 lung; -12.3% (active) in the assay with HOP-92 NSCLC. Also, the growth is -15.1% (active) with NCI-H522 lung; 11.3% in the assay on A549/ATCC NSCLC; 9.95% (active) in the assay with 786-0 renal; -57.3% (active) with COLO 205 colon; 25.9% in the assay with DU-145 prostate; 5.73% (active) in the assay on K-562 leukemia. Further, the growth with MALME-3M melanoma was -16.6% (active); in the assay on MDA-MB-231 breast, -10.5% (active); in the assay on RXF 393 renal, -2.8% (active); with SF-268 CNS, 19.5%; with SF-295 CNS, -31.2% (active); in the assay with SF-539 CNS, 14.6%. The growth in the assay on UACC-257 melanoma is -8.55% (active); in the assay with M14 melanoma it was 15.1%.
Take `O=C(CSC(=S)N1CCCCC1)Nc1ccccc1`: the growth was 97.4% in the assay on NCI-H23 lung; 94.5% with NCI-H226 lung; 101% with NCI-H322M lung; 100% in the assay on HOP-62 NSCLC; 104% in the assay on NCI-H460 lung; 99.6% with HOP-92 NSCLC. Also, the growth in the assay on NCI-H522 lung is 82.3%; in the assay on A549/ATCC NSCLC it was 87.9%; in the assay on 786-0 renal, 97%; with COLO 205 colon it was 112%; in the assay with DU-145 prostate it was 106%; in the assay with K-562 leukemia, 90.2%. The growth is 101% in the assay with MALME-3M melanoma; 103% in the assay on MDA-MB-231 breast; 110% with RXF 393 renal; 93.3% with SF-268 CNS; 103% in the assay with SF-295 CNS; 101% in the assay on SF-539 CNS. Also, the growth in the assay with UACC-257 melanoma was 92.4%; in the assay on M14 melanoma it was 98.6%.
For the compound `O=c1cc(/C=N\Nc2nc(-c3ccc(Cl)cc3Cl)cs2)c2cc(Cl)ccc2o1`, the growth in the assay on NCI-H23 lung is 85.3%; in the assay with NCI-H226 lung it was 87.9%; with NCI-H322M lung, 95.3%; in the assay with HOP-62 NSCLC, 80.3%; in the assay on NCI-H460 lung it was 96.1%; with HOP-92 NSCLC, 82.2%. Besides, the growth with NCI-H522 lung is 88.6%; in the assay with A549/ATCC NSCLC it was 88.3%; with 786-0 renal it was 96.9%; with COLO 205 colon it was 107%; in the assay on DU-145 prostate, 102%; in the assay on K-562 leukemia it was 84.1%. Also, the growth with MALME-3M melanoma is 116%; in the assay on MDA-MB-231 breast, 82.8%; in the assay on RXF 393 renal it was 114%; with SF-268 CNS, 101%; with SF-295 CNS it was 95.2%; with SF-539 CNS, 94.3%. Besides, the figures for the growth with UACC-257 melanoma and in the assay on M14 melanoma were 99.2% and 91.4%, respectively.
